Measured values as given in PubChem BioAssay (Tox21).
Inconclusive results are not listed. Where a call stands in place of a potency, no number is given. Activity calls are given as the source filed them. Calls come from the whole dose curve; as a rule, active = well fitted inhibition curve with a large enough effect in the repeat runs; inconclusive = weak or mixed curves; inactive = flat fitted curve, though single readings scatter.

experiment: qHTS assay to identify small molecule HDAC inhibitors (AID 1259364); details: HCT-116 HDAC-Glo I/II luminescence, 2 h; series mostly up to 92.4 µM; note: nearly all actives have a fitted effect of over 45% in size
Procedure, shortened: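 HCT-116 (wild type), 1,500 cells/well, overnight; compound 2 hr 37C 5% CO2; HDAC-Glo I/II reagent 30 min RT; luminescence readout.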
Potency is the fitted concentration of half-maximal effect.

Compound | Potency
Nc1ccc(Sc2ccc(N)cc2)cc1 | inactive
[Cl][Sb]([Cl])[Cl] | inactive
CN(C)CCc1c[nH]c2cccc(O)c12 | inactive
S=C(SSC(=S)N1CCCCC1)N1CCCCC1 | inactive
CC(C)CC(C)(c1ccc(O)cc1)c1ccc(O)cc1 | inactive
c1cc[c]([Sb]([c]2ccccc2)[c]2ccccc2)cc1 | inactive
CCCCN(CCCC)C(=S)[S-].CCCCN(CCCC)C(=S)[S-].[Zn+2] | inactive
Oc1ccc(C2(c3ccc(O)cc3)CCCCC2)cc1 | inactive
[Cd+2].[Cl-].[Cl-] | inactive
COc1ccc(N)cc1N | inactive
Clc1ccc(CO/N=C(\Cn2ccnc2)c2ccc(Cl)cc2Cl)c(Cl)c1 | inactive
Clc1ccc(CSC(Cn2ccnc2)c2ccc(Cl)cc2Cl)cc1 (stereo not drawn) | inactive
CCCCCCCCCCCCCCCC[n+]1ccccc1 | inactive
CC(=O)[O-].CC(=O)[O-].[Hg+2] | 19.3 µM (active)
CCCOCC(=Nc1ccc(Cl)cc1C(F)(F)F)n1ccnc1 | inactive
CN(C)c1ccc(N=Nc2ccccc2)cc1 | 4.33 µM (active)
[Hg+2].[I-].[I-] | 24.3 µM (active)
C=CCC1=C(C)C(OC(=O)C2C(C=C(C)C)C2(C)C)CC1=O (stereo not drawn) | inactive
Clc1ccc(CCC(Cn2ccnc2)Sc2c(Cl)cccc2Cl)cc1 (stereo not drawn) | inactive
CCCCCCCCc1ccc(O)cc1 | inactive
CC(C)CC(C)Nc1ccc(Nc2ccccc2)cc1 (stereo not drawn) | inactive
CCCN(CCC)c1c([N+](=O)[O-])cc(S(N)(=O)=O)cc1[N+](=O)[O-] | inactive
Oc1c(Br)c(Br)c(Br)c(Br)c1Br | inactive
